Source: PubChem BioAssay (National Center for Advancing Translational Sciences (NCATS))
In the library only some 2.8% were active in any assay of this set; here they are far more common.
WRN helicase inh: qHTS for Inhibitors of WRN Helicase; Bifunctional 3'-5' exonuclease/ATP-dependent helicase WRN (Homo sapiens), Q14191; WRN helicase unwinding, fluorescent forked duplex, kinetic; Potency, µM (titrated, usually from 114 µM), actives largely listed as inhibitors; 0.46% of 360,000 active; AID 651768, 2012; also: nearly all actives have a fitted effect of over 55% in size
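WRN at 20 nM final preincubated with compound 15 min at room temperature; reaction started with 100 nM fluorophore/quencher forked duplex oligonucleotide and 2 mM ATP final. Unwinding followed kinetically by red fluorescence (ex 525, em 598 nm).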
Pol beta inh: qHTS Assay for Inhibitors of DNA Polymerase Beta; P06746; 1.3% of 340,000 active; Pol beta primer extension/strand displacement, fluorescence kinetic; Potency, µM (series often up to 114 µM), hits mostly inhibitors
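Human Pol beta at 10 nM; strand-displacement substrate 50 nM final. Compound exposure 15 min at room temperature before start, reaction 10 min at room temperature.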
Pol eta inh: qHTS for Inhibitors of Polymerase Eta; DNA polymerase eta (Homo sapiens), Q9Y253; recombinant Pol eta, fluorescent DNA replication assay; Potency, µM (doses to about 114 µM), usual class: inhibitors; 1.2% of 390,000 active
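Fluorescent replication assay: 50 nM final substrate added after a 15 min room-temperature compound preincubation with 10 nM enzyme. Signal taken at 0 min and again at 10 min.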
POLI inh: qHTS for Inhibitors of Polymerase Iota; 1% of 390,000 active; DNA polymerase iota (Homo sapiens), Q9UNA4; Pol iota fluorescent replication assay, 10 min; Potency, µM (titrated, usually from 115 µM), most hits filed as inhibitors
Target sequence (Q9UNA4 whole entry, looked up): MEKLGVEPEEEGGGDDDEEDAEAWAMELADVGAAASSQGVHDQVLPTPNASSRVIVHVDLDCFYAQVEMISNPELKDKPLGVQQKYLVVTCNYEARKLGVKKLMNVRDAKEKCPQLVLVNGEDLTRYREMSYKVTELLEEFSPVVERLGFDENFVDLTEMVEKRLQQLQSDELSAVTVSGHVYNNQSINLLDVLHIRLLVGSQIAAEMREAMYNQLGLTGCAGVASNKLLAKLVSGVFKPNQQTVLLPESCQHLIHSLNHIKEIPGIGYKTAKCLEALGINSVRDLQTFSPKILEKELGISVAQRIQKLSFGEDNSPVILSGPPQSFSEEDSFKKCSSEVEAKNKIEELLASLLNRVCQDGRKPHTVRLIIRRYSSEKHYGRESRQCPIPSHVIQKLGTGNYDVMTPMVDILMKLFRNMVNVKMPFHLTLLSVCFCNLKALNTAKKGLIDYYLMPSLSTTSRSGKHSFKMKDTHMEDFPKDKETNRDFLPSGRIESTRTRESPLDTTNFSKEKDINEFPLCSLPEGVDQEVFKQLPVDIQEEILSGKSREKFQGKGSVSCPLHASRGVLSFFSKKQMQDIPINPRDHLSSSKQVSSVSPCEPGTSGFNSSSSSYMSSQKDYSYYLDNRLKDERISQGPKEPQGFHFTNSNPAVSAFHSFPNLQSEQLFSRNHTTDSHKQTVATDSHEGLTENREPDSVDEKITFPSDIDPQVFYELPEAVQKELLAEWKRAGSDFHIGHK
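Pol iota at 10 nM preincubated 15 min with compounds at room temperature; reaction started with fluorescent substrate, 50 nM final. Fluorescence read kinetically at 0 and 10 min; buffer-only wells as negative control.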
Pol kappa inh: qHTS for Inhibitors of Polymerase Kappa | DNA polymerase kappa (Homo sapiens), Q9UBT6 | purified Pol kappa, fluorescent DNA synthesis assay, 10 min | Potency, µM (top dose mostly 107 µM), usual class: inhibitors | 0.53% of 400,000 active | AID 588579, 2011
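Pol kappa 10 nM + cpd, 15 min RT; start w/ substrate 50 nM final; fluorescence kinetic read, 0 and 10 min. Neg ctrl: buffer, no enzyme.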
PI5P4Ka inh: qHTS for Inhibitors of phosphatidylinositol 5-phosphate 4-kinase (PI5P4K) | PI5P4Kalpha enzyme, ADP-Glo luminescence, 60 min; stronger effect = lower value | max response, % | 1.2% of 330,000 active | AID 652105, 2013; active = max response of -50% or lower; inconclusive = between -30% and -50%; inactive = -30% or higher; also: value at the top dose of about 77 µM
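Luminescence from ADP-Glo served as readout of PI5P4Kalpha activity in a qHTS format. Reaction: enzyme, substrate, compound, ATP at 5 microM final, 60 min at RT.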
A number is an active result; n = inactive; u = inconclusive; x = no result shown; [ ] = remark or other dose. Unless noted, calls follow the shape of the dose curve; as a rule, active = well fitted curve in the direction sought with a large enough effect; inconclusive = small, poorly fitted or top-dose-only effect, or another doubt; inactive = no such curve, though single readings can be large; an effect the other way counts as inactive or inconclusive.

SMILES	WRN helicase inh	Pol beta inh	Pol eta inh	POLI inh	Pol kappa inh	PI5P4Ka inh
O=C(Nc1cc(F)ccc1F)C1CCN(c2nc3ccccc3n3cccc23)CC1	x	n	n	n	n	x
O=C(O)CSc1ccccc1C(=O)O	n	n	n	n	n	n
Cc1ccc(Cl)cc1N1CCN(C(=O)CSc2cc(=O)n(C)c3ccccc23)CC1	x	n	n	n	n	x
Cc1nc(-c2cccc(NC(=O)C(C)Oc3ccccc3)c2)cs1 (centres undefined)	n	n	28µM	u	n	n
CC(=O)Nc1cccc(-c2cc(C)c3cc4c(cc3n2)OCO4)c1	n	40µM	n	u	n	n
CCOC(=O)C(Cc1c[nH]c2ccccc12)NC(=O)COc1ccc(Cl)cc1 (centres undefined)	x	n	n	79µM	n	x
COc1ccc(-n2c(=O)c3ccccc3n(CC(=O)NCCc3ccccc3)c2=O)c(OC)c1	x	n	n	n	n	x
CCCCCCCC(=O)N/N=C/c1ccc([N+](=O)[O-])o1	n	n	n	u	n	n
COc1ccc(CCn2c(=N)c(C(=O)NCc3ccco3)cc3c(=O)n4ccccc4nc32)cc1OC	n	x	44.7µM	15.8µM	u	n
Cc1ccc(C(=O)Nc2ccc(C(=O)OCc3cc(=O)n4c5c(sc4n3)CCCC5)cc2)cc1	x	u	n	n	n	x
Cn1c(C(c2cc3ccccc3n2C)c2cc3ccccc3n2C)cc2ccccc21	x	x	x	n	n	x
Cc1cc(C)c(Cn2c3ccccc3c3cnn(CC(=O)N4CCCCCC4)c(=O)c32)c(C)c1	x	n	n	n	n	x
CCC(C)N=C1Sc2nc3ccc(C)cc3cc2CN1CCOC (centres undefined)	n	n	n	n	n	-53
COc1ccc(Br)c(/C=N/NC(=O)COc2ccc(-c3ccccc3)cc2)c1	n	n	n	u	n	n
CCOc1ccc(CCNC(=O)c2cc3cc4cc(OC)ccc4nc3s2)cc1OCC	x	14µM	n	n	n	x
C[n+]1c(-c2ccccc2)cc2c(=Cc3ccc([N+](=O)[O-])cc3)c3ccccc3n21	u	x	n	50.1µM	n	u
O=[N+]([O-])c1cc(-c2csc(NCCc3nc4cc(C(F)(F)F)ccc4n3CCCO)n2)ccc1Cl	n	x	u	12.6µM	n	n
NS(=O)(=O)c1ccc(-c2cccc(/C=C3\SC(=O)NC3=O)c2)cc1	n	u	n	u	n	-55.7
COc1ccc(/C(C)=N/Nc2nncc3ccccc23)cc1	n	n	n	n	n	n
CCOc1cccc(C(=O)N/N=C/c2ccoc2)c1	n	u	n	n	n	n
CC(=O)Nc1ccc(-c2ccc(NC(C)=O)c(O)c2)cc1O	n[11.6 µM]	u	35.5µM	u	u	u
COc1ccc(CCNC(=O)c2cc(Nc3ccccc3)nc3ccccc23)cc1OC	x	n	n	79µM	n	x
Cc1ccc(CCNC(=O)c2cc3cc4cc(C)ccc4nc3s2)cc1	x	u	n	n	n	x
CN1C(=O)/C(=C/c2ccccc2OCc2ccc(C(=O)O)cc2)NC1=S	n	n	n	u	n	n
O=C(O)c1ccc(CN2C(=O)c3ccc(C(=O)O)cc3C2=O)cc1	n	n	n	n	n	-58
SMILES	WRN helicase inh	Pol beta inh	Pol eta inh	POLI inh	Pol kappa inh	PI5P4Ka inh
COc1ccc2c(c1)CC/C(=C\Nc1ccc3c(c1)OCO3)C2=O	n	n	n	u	n	x
CC1C(=O)Nc2ccc(S(=O)(=O)N3CCN(c4cccc(C(F)(F)F)c4)CC3)cc2NC1=O (centres undefined)	n[11.6 µM]	u	n	35.5µM	n	n
CCc1ccc(NC(=O)Cn2nnc(-c3ccccc3N)n2)cc1	x	n	n	n	n	x
O=C(CCN1CCN(c2ccccc2)CC1)N/N=C/c1ccc(O)c(O)c1O	40µM	2.8µM	22µM	1.3µM	3.5µM	-69
O=C(NN=C1c2ccccc2-c2ccccc21)c1ccccc1Br	n	0.28µM	n	u	n	x
Cc1ccc(-c2ccc(CCC(=O)O)n2CC(=O)O)cc1	n	16µM	25µM	u	n	x
Cc1ncc(CO)c2c1Oc1nc(-c3ccc(F)cc3)nc(SCc3ccc(F)cc3Cl)c1C2	x	50.1µM	n	n	n	x
O=C(O)c1cccc(NC(=S)NC(NC(=O)c2cccc([N+](=O)[O-])c2)C(Cl)(Cl)Cl)c1 (centres undefined)	u	u	56µM	n	n	n
Cc1cccc(S(=O)(=O)c2cn(Cc3ccc(F)cc3)c3cc(N4CCCCC4)c(F)cc3c2=O)c1	x	n	n	n	n	x
Cc1ccc(C(=O)NCc2ccco2)o1	n	u	u	u	u	n
Cc1ccccc1Nc1nc(N)c(C(=O)c2ccccc2Cl)s1	x	n	x	n	n	x
COc1ccc(-c2ccc(Nc3ccc(C(=O)N4CCOCC4)cc3)nn2)cc1OC	n	28µM	n	u	n	n
COc1ccc2c3c(c(=O)oc2c1)C1O[C@](c2ccsc2)(Cc2cc(C#N)ccc21)O3	x	3.2µM	x	x	x	x
O=C(CCCOc1ccccc1)Nc1nnc(C2CCCO2)s1 (centres undefined)	n	32µM	u	u	u	u
CCOc1ccc(-c2nc(Cn3c(=O)cc(-c4ccccc4)c4c(C)nn(C)c43)c(C)o2)cc1	x	n	n	n	n	x
O=C(Nc1cccc(Cl)c1)c1ccc(=O)[nH]n1	n	n	n	18µM	n	n
CCc1ccc(-n2c(SCC(=O)N3Cc4ccccc4CC3C(=O)O)nnc2-c2ccncc2)cc1 (centres undefined)	n[11.6 µM]	n	22µM	n	n	n
C/C(=C\C(=O)OCCCCCCCCC(=O)O)C[C@@H]1OCC(C[C@H]2O[C@H]2[C@@H](C)[C@H](C)O)[C@@H](O)[C@H]1O (some centres undefined)	x	x	x	x	n	x
CCOc1ccc(-c2cn3c(n2)sc2cc(C(=O)NC(C)C45CC6CC(CC(C6)C4)C5)ccc23)cc1 (centres undefined)	x	n	n	n	n	x
COc1ccccc1C(=O)NC(=O)CSc1nnc(N)s1	n[11.6 µM]	x	79µM	u	n	-60
O=C(N/N=C/c1ccoc1)c1ccccc1Br	n	n	n	u	n	n
O=C(Nc1ccc(Oc2ccccc2)cc1)C1CCCO1 (centres undefined)	n	79µM	n	n	n	x
CCOC(=O)C1=C(C)N=C2SCCC(=O)N2C1c1ccc(OCc2ccccc2)c(OC)c1 (centres undefined)	x	n	n	n	n	x
COc1cc2nc(CC(O)c3nc4cc(OC)c(OC)cc4[nH]3)[nH]c2cc1OC (centres undefined)	x	x	x	3.16µM	10µM	x
